Hits are enriched below; roughly 3.6% of the tested compounds scored in any of these assays.
FUS yeast rescue: qHTS for Suppressors of FUS Proteinopathy: Primary screen using FUS-linked yeast assay; S. cerevisiae FUS-expressing, growth rescue, OD600, 24 h; Potency, µM (highest dose often 76.6 µM), usual class: activators; hit rate 0.24% among 390,000;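 further: plate controls were DMSO vehicle for no effect and reference control for full effect; nearly all actives have a fitted effect of over 55% in size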
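Restored growth of FUS-toxic S. cerevisiae, read as 600 nm absorbance after 24 h at 30C in galactose medium (starting OD 0.005). Controls CP55940 and DMSO.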
aSyn yeast inh: qHTS of alpha-syn Inhibitors. Yeast expressing alpha-synuclein, growth rescue, BacTiter-Glo, 24 h. Potency, µM (top dose mostly 46.1 µM), for the others: at the top dose growth rescue (activation), most hits filed as activators. hit rate 0.14% among 370,000; further: % of control where 0% means no effect; nearly all actives have a fitted effect of over 65% in size
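Rescue of yeast growth: cells expressing toxic alpha-synuclein, induced in galactose at OD600 0.02, incubated with compound 24 h at 30 C. ATP luminescence quantified growth; inhibitors of toxicity appear as activators.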
Mm-Cpn inhibitor: Inhibitors of TCP-1 ring complex (TRiC) of Methanococcus maripaludis (MmCpn): qHTS | hit rate 0.031% among 330,000 | purified Mm-Cpn ATPase, ADP Transcreener TR-FRET | Potency, µM (titrated, usually from 76.9 µM), without a hit: top-dose activity, negative = inhibition, most hits filed as inhibitors; further: on the % scale 0 is the no-effect control and ±100 the full control effect; nearly all actives have a fitted effect of over 80% in size
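ATPase turnover read by TR-FRET ADP competition (Eu cryptate antibody/ADP-d2, 665/590 nm): 10uM ATP final, 25nM Mm-CPN final, 30 min 37degC after 10-min compound preincubation, pH 7.4 Tris/KCl/MgCl2/DTT buffer.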
ClpP mod: qHTS Assay for Activators of ClpP; ATP-dependent Clp protease proteolytic subunit (Bacillus subtilis (strain 168)), P80244; hit rate 1.9% among 340,000; purified B. subtilis ClpP, FRET peptide cleavage, 20 min; Potency, µM (doses to about 57.5 µM), without a hit: top-dose activity change, negative = active; active means well fitted falling curve with a large enough effect; inconclusive means small, poorly fitted or top-dose-only effect; inactive means no such curve, though single readings can be large or run the other way; further: the source files actives as falling curves though it sought activators and does not explain the sign; nearly all actives have a fitted effect of over 65% in size
Target sequence (P80244 whole entry, looked up): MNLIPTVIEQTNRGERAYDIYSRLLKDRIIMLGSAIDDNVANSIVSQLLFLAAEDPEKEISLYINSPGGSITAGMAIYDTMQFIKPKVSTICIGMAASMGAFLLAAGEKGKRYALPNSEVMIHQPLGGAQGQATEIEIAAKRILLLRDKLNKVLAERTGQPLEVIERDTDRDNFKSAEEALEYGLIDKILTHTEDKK
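Buffer: 100 mM Tris/HCl pH8, 100 mM KCl, 0.05% low protease BSA, 2.5% glycerol, 0.01% Tween-20. ClpP 10 microg/mL final; 20 min RT; delta FRET normalized to ADEP and DMSO controls.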
TDP-43 yeast inh: qHTS of TDP-43 Inhibitors. TDP-43 expressing yeast growth rescue, BacTiter-Glo, 24 h. Potency, µM (highest dose often 46.1 µM), inactives show at the highest dose growth rescue (activation), usual class: activators. hit rate 1.8% among 410,000. AID 652104, 2013; further: % of control where 0% means no effect; nearly all actives have a fitted effect of over 50% in size
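Cell-based yeast growth screen: TDP-43 expression induced in galactose, inoculum OD600=0.02 after raffinose pregrowth to mid-log. Read-out BacTiter-Glo luminescence at 24 hr, 30 deg C; inhibition of toxicity seen as signal increase.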
Abeta yeast res: qHTS for compounds that reverse cellular toxicity of Amyloid beta (A-beta) peptide in yeast: Primary Screen. yeast expressing A-beta42, growth rescue, OD600, 48 h; response scale: 0% DMSO, 100% iron-clioquinol control. Potency, µM (titrated, usually from 46.1 µM), usual class: activators. AID 1347071, 2019. hit rate 0.063% among 410,000; further: nearly all actives have a fitted effect of over 55% in size
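Yeast growth medium received pinned compounds, then yeast cells expressing toxic A-beta were added; plates incubated at 30 C for 48 hr. Growth read as absorbance at 600 nm, normalized to DMSO and equimolar FeCl3 plus clioquinol controls.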
* = called active by the depositor; i = inactive; ? = inconclusive; . = not tested or not shown; [ ] = another dose, or the depositor's remark. Unless noted, the call rests on the fitted dose curve; in most records, active means well fitted curve in the direction sought with a large enough effect; inconclusive means small, poorly fitted or top-dose-only effect, or another doubt; inactive means no such curve, though single readings can be large; an effect the other way counts as inactive or inconclusive. Potency means the concentration at half of the fitted maximal effect.

SMILES	FUS yeast rescue	aSyn yeast inh	Mm-Cpn inhibitor	ClpP mod	TDP-43 yeast inh	Abeta yeast res
CCN1CCN(c2oc(-c3ccc(OC)cc3)nc2C#N)CC1	i	1.3%	.	3.16µM*	-4.9%	i
CCn1c(=O)n(CC)c2cc(N3CCCC3)c(NC(=O)Nc3cc(C)cc(C)c3)cc21	i	.	.	?	14.0%	i
O=C(CSc1nc2ccccc2c2c1CCCC2)N1CCOCC1	i	?	-3.3%	.	10µM*	i
CCc1ccc(NC(=O)Cn2c(=O)n(CCC(=O)NCCc3ccc(OC)c(OC)c3)c(=O)c3ccccc32)cc1	i	.	.	-2.1%	12.7%	i
Cc1ccccc1OCCOC(=O)c1c(-c2ccccc2)noc1C	i	1.2%	-2.1%	.	-0.8%	i
CCN(C(=O)CSc1nc(C)nc2sc(C)c(C)c12)c1ccc(F)cc1	i	0.2%	0.7%	2.5%	-4.1%	i
O=C(NC(=S)NCc1ccco1)c1cccc(Cl)c1	.	.	-2.5%	.	.	.
COc1ccc(C)cc1S(=O)(=O)Nc1cccc(-c2ccc(N3CCCC3)nn2)c1	i	.	.	-0.5%	5.7%	i
O=C(NCc1ccccc1)c1ccc2c(c1)N(Cc1ccccc1F)C(=O)c1ccccc1S2=O (stereo not drawn)	?	.	.	-2.8%	10.2%	i
COc1ccccc1/C=C1\NC(=S)N(CC2CCCO2)C1=O (stereo not drawn)	i	0.6%	-6.5%	-1.3%	14.1µM*	i
CCC1(C)Cc2[nH]c(=O)c(C#N)cc2CO1 (stereo not drawn)	i	-1.0%	-2.7%	.	-22.1%	i
CCCn1c(NC(=O)c2ccccc2Br)nc2ccccc21	i	10.5%	0.2%	.	15.8µM*	i
CCOC(=O)C1CCN(S(=O)(=O)c2cc(-c3onc(C)c3C)ccc2OC)CC1	?	.	.	-2.6%	25.1µM*	i
Cc1ccc(-c2noc(CSc3nnc(C)n3-c3ccc(C)c(C)c3)n2)cc1	i	.	.	0.7%	35.5µM*	i
CCOc1ccc(C(=O)Nc2ccccc2OCc2cc(=O)n3ccccc3n2)cc1	i	.	.	12.5%	23.9%	i
O=C(Cc1csc2ccccc12)NCc1ccc(F)cc1	i	.	.	0.8%	12.6µM*	i
CCCCn1c(=N)c(S(=O)(=O)c2ccc(C)cc2)cc2c(=O)n3cc(C)ccc3nc21	i	.	.	-3.7%	26.2%	i
Cc1nn(Cc2ccccc2)c(C)c1CNC(=O)CN=C1NS(=O)(=O)c2ccccc21	i	-0.1%	1.4%	22.4µM*	0.0%	i
CC(C)c1ccc(NC(=O)CSc2nnc(-c3ccccn3)n2C)cc1	.	1.0%	0.7%	28.2µM*	?	i
O=C1ON=C(c2ccccc2)/C1=C/c1ccc(OS(=O)(=O)c2ccccc2)cc1	.	6.1%	1.3%	-0.9%	12.6µM*	i
Cc1cc(C)nc(SCc2cc(=O)c(OC(=O)c3ccc(S(=O)(=O)N(C)C)cc3)co2)n1	.	0.1%	3.1%	2.82µM*	-62.5%	i
O=C(N/N=C/C(Cl)=C/c1ccccc1)c1ccccn1	i	-13.0%	2.4%	-0.1%	10µM*	i
O=C(Cn1c(=O)n(Cc2ccc(C(=O)NCc3ccccc3Cl)cc2)c(=O)c2ccccc21)Nc1ccc(F)c(Cl)c1	i	.	.	-12.1%	0.0%	i
CCOc1ccccc1C(=O)OCC(=O)Nc1ncc(C(F)(F)F)cc1Cl	i	1.7%	0.5%	-17.6%	17.8%	i
COc1ccc(/C=C/C(=O)OCC(=O)NCCCc2ccccc2)cc1OC	i	1.5%	-2.1%	-23.5%	35.5µM*	i
SMILES	FUS yeast rescue	aSyn yeast inh	Mm-Cpn inhibitor	ClpP mod	TDP-43 yeast inh	Abeta yeast res
C/C(=N\Nc1ccc([N+](=O)[O-])cc1)c1cccc(N)c1	i	3.9%	1.4%	-1.1%	14.1µM*	i
COc1ccc(NC(=O)c2cccc3c(-c4cnn(C)c4)coc23)cc1	i	8.8%	.	-3.6%	12.6µM*	i
CC1(C)CC(=O)c2cc(C(=O)NC3CCSC3=O)c(=O)n(-c3ccccc3)c2C1 (stereo not drawn)	i	1.5%	0.6%	25.1µM*	-5.6%	i
Cc1ccc(NC(=O)CSCc2cnn(-c3ccccc3)c2-n2cccc2)c(Cl)c1	i	.	.	0.3%	15.3%	i
Cc1ccc(NC(=O)C(C)c2ccc([N+](=O)[O-])cc2)cc1Cl (stereo not drawn)	i	2.3%	2.6%	.	11.2µM*	?
O=C1CC(c2ccccc2)Cc2[nH]c(=O)c(-c3nc(-c4cccc(Cl)c4)cs3)cc21 (stereo not drawn)	i	.	.	-5.1%	?	i
Cc1ccc(-n2ncc3c(Nc4ccc5c(c4)OCCO5)ncnc32)cc1C	i	.	.	?	16.2%	i
O=C(CSCc1cnn(-c2ccccc2)c1-n1cccc1)NCc1cccnc1	i	-3.2%	1.5%	.	.	i
COc1ccc(C=O)cc1C1=CC(=O)C[C@H](c2ccc(Cl)cc2)C1	?	2.8%	1.2%	-1.4%	20µM*	i
COc1ccc(-c2noc(N3CCC(C(=O)N(C)c4ccccc4)CC3)n2)cc1	i	1.6%	-1.9%	-1.7%	15.8µM*	i
Cc1sc2nc(-c3cccnc3)nc(Cl)c2c1-c1ccccc1	.	-23.2%	-13.6%	?	25.1µM*	i
CCN(CC)C(=O)Sc1cccc2cccnc12	i	-5.4%	0.1%	28.2µM*	-5.4%	i
CCCN(CCC)c1ccc(/C=C/c2ccnc3ccccc23)cc1	.	.	.	-1.0%	.	.
O=S(=O)(NCCc1ccccc1)c1ccc(Br)s1	i	5.4%	0.0%	-3.1%	?	i
CCOC(=O)c1cc2c(=O)n3ccccc3nc2n(CC2CCCO2)c1=NC(=O)c1ccc(F)cc1 (stereo not drawn)	i	.	.	3.9%	22.7%	i
Cc1cccc2cc(C#N)c(NCCNC(=O)NC3CCCCC3)nc12	i	-7.1%	-4.0%	?	6.4%	i
CCCC(=O)N1CCC[C@]2(CC[C@@H](CCC(=O)N(CC)CC)O2)C1	i	.	.	.	.	.
COc1ccc(CNC(=O)C2Cc3c(-c4ccccc4)ccnc3O2)cc1OC (stereo not drawn)	i	-5.1%	.	1.0%	-14.6%	i

Screens deposited in PubChem by National Center for Advancing Translational Sciences (NCATS).
